The full data set covers some 7,900 targets. This sample favours those with a hit. About 0.6% of all pairs of compound and target were hits.
Columns and labels:
Test in all cases: log2 fold change, soluble protein after heating vs DMSO (PISA); higher = thermal stabilisation; K562 cells, 10 uM, 30 min; active = over 0.2 and 3.5 SD of the protein, either way, in both replicates (recomputed)
[1] = compound: CC1=C(C=C(C=C1)NC(=O)C2=CC(=CC=C2)C(C)(C)C#N)NC3=CC4=C(C=C3)N=CN(C4=O)C
How it was run: (§1)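 Aliquots of K562 cells (2×10^6 cells/mL) treated with 10 μM compound for 30 min were heated for 3 min over 48°C-58°C. After pooling and extraction in PBS with 0.5% NP-40 at 4°C, soluble protein from a 21,000xg, 90 min spin was quantified by TMTpro 16plex LC-MS/MS with channel sums equalised. Thermal stability is expressed against control samples, from duplicates, as a log2 fold change.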

[2] = compound: CC1=C(C=C(C=C1)NC(=O)C2=CC(=CC=C2)N(C)C)NC(=O)C3=CC=C(C=C3)O
How it was run: as §1

[3] = compound: CC1=CC=C(C=C1)SC2=C3C=C(SC3=CN=C2)C(=O)N
How it was run: as §1

[4] = compound: CC1=NC(=CC=C1)C2=C(N=C(N2)C(C)(C)C)C3=CC4=NC=CN=C4C=C3
How it was run: as §1

Nexturastat A = compound: CCCCN(Cc1ccc(C(=O)NO)cc1)C(=O)Nc1ccccc1 [Nexturastat A]
How it was run: as §1

vemurafenib = compound: CCCS(=O)(=O)Nc1ccc(F)c(C(=O)c2c[nH]c3ncc(-c4ccc(Cl)cc4)cc23)c1F [vemurafenib]
How it was run: as §1

[5] = compound: CCCS(=O)(=O)Nc1ccc(F)c(C(=O)c2c[nH]c3ncc(Cl)cc23)c1F
How it was run: as §1

[6] = compound: CCCc1cc(C)[nH]c(=O)c1CNC(=O)c1cc(-c2ccnc(N3CCN(C)CC3)c2)cc2c1cnn2C(C)C
How it was run: as §1

givinostat = compound: CCN(CC)Cc1ccc2cc(COC(=O)Nc3ccc(C(=O)NO)cc3)ccc2c1 [givinostat]
How it was run: as §1

barasertib = compound: CCN(CCCOc1ccc2c(Nc3cc(CC(=O)Nc4cccc(F)c4)[nH]n3)ncnc2c1)CCOP(=O)(O)O [barasertib]
How it was run: as §1

[7] = compound: CC[C@@H]1C(=O)N(C)c2cnc(Nc3ccc(C(=O)NC4CCN(C)CC4)cc3OC)nc2N1C1CCCC1
How it was run: as §1

volasertib = compound: CC[C@@H]1C(=O)N(C)c2cnc(Nc3ccc(C(=O)N[C@H]4CC[C@H](N5CCN(CC6CC6)CC5)CC4)cc3OC)nc2N1C(C)C [volasertib]
How it was run: as §1

[8] = compound: CC[C@H](C)N1C=C(C2=C(C=C(C=C21)C3=CN=C(C=C3)N4CCNCC4)C(=O)NCC5=C(C=C(NC5=O)C)C)C
How it was run: as §1

epoxomicin = compound: CC[C@H](C)[C@@H](C(=O)N[C@@H]([C@@H](C)O)C(=O)N[C@@H](CC(C)C)C(=O)[C@]1(CO1)C)NC(=O)[C@H]([C@@H](C)CC)N(C)C(=O)C [epoxomicin]
How it was run: as §1

[9] = compound: CCn1c(C(=O)N(C2CC2)C2CC2)cc2c3c(ncn3C)c(Nc3cc(C)n(C)n3)nc21
How it was run: as §1

[10] = compound: CCn1cc(-c2ccnc3[nH]c(-c4cccc(CN(C)C)c4)cc23)c(-c2ccc(NC(=O)N(C)C)cc2)n1
How it was run: as §1

[11] = compound: CN(C)CC(=O)Nc1ccc2[nH]c(=O)c3ccccc3c2c1
How it was run: as §1

rosiglitazone = compound: CN(CCOC1=CC=C(C=C1)C[C@H]2C(=O)NC(=O)S2)C3=CC=CC=N3 (racemic) [rosiglitazone]
How it was run: as §1

[12] = compound: CN1C2=C(C3=C1C(=O)N(N=C3)CC4=CC(=CC=C4)N)SC(=C2)S(=O)C
How it was run: as §1

[13] = compound: CN1CCC(CNc2ccc3ncc(-c4cccc(OC(F)(F)F)c4)n3n2)CC1
How it was run: as §1

Measured: log2 fold change

RPS15 (UniProt P62841)
inactive: [1] -0.014 | [2] 0.038 | [3] -0.146 | [4] 0.005 | Nexturastat A 0.285 | vemurafenib -0.117 | [5] -0.175 | [6] 0.1 | givinostat -0.041 | barasertib -0.125 | [7] 0.2 | volasertib 0.294 | [8] -0.017 | epoxomicin -0.056 | [9] 0 | [10] 0.061 | [11] -0.099 | rosiglitazone -0.113 | [12] 0.164 | [13] 0.02

SLC12A9 (UniProt Q9BXP2)
Sequence of UniProt Q9BXP2 (Q9BXP2 whole entry, looked up): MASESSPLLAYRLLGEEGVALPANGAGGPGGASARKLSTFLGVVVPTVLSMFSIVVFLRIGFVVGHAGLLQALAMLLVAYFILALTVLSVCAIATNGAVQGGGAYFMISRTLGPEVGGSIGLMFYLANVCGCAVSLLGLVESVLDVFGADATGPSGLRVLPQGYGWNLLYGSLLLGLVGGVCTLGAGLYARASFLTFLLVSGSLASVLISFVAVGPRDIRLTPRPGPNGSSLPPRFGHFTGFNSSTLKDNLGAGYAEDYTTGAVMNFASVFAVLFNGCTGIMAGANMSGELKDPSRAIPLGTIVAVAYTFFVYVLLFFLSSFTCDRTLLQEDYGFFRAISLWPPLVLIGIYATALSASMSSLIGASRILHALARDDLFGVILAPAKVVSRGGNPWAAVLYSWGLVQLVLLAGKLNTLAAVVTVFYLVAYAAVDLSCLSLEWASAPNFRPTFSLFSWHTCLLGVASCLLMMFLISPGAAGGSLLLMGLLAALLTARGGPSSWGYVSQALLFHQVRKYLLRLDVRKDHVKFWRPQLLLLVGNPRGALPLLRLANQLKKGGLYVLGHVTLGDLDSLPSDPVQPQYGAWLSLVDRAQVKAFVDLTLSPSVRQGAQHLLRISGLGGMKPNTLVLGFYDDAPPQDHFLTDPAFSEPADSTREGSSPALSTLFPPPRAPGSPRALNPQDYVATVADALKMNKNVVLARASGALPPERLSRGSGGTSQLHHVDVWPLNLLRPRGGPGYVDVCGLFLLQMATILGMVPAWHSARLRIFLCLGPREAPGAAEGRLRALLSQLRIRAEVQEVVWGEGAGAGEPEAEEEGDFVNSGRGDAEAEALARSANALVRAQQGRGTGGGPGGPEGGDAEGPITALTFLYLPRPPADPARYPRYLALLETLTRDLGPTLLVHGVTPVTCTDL
inactive: [1] -0.007 | [2] 0.056 | [3] -0.04 | [4] 0.005 | Nexturastat A -0.008 | vemurafenib 0.017 | [5] -0.012 | [6] -0.059 | givinostat -0.014 | barasertib 0.083 | [7] 0.014 | volasertib -0.034 | [8] -0.016 | epoxomicin 0.059 | [9] 0.037 | [10] -0.016 | [11] -0.02 | rosiglitazone 0.034 | [12] -0.075 | [13] -0.136

RPS2 (UniProt P15880)
inactive: [1] 0.006 | [2] 0.009 | [3] -0.075 | [4] -0.036 | Nexturastat A 0.192 | vemurafenib -0.116 | [5] -0.099 | [6] 0.084 | givinostat -0.011 | barasertib -0.095 | [7] 0.168 | volasertib 0.348 | [8] 0.021 | epoxomicin -0.191 | [9] 0.045 | [10] 0.119 | [11] -0.108 | rosiglitazone -0.092 | [12] 0.195 | [13] 0.086

RALY (UniProt Q9UKM9)
Sequence of UniProt Q9UKM9 (Q9UKM9 whole entry, looked up): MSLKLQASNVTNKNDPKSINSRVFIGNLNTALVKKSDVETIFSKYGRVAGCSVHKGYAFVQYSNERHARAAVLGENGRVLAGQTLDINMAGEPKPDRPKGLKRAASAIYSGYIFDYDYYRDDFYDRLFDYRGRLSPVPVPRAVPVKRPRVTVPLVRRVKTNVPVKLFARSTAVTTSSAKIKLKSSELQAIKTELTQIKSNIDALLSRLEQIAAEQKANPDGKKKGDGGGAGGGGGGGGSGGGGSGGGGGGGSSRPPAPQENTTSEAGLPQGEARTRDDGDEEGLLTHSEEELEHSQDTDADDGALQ
inactive: [1] 0.091 | [2] -0.021 | [3] -0.05 | [4] 0.105 | Nexturastat A 0.358 | vemurafenib -0.056 | [5] 0.187 | [6] 0.005 | givinostat 0.209 | barasertib -0.138 | [7] 0.113 | volasertib -0.05 | [8] 0.136 | epoxomicin -0.277 | [9] 0.012 | [10] 0.173 | [11] 0.001 | rosiglitazone -0.134 | [12] 0.358 | [13] 0.092

RRP9 (UniProt O43818)
Sequence of UniProt O43818 (O43818 whole entry, looked up): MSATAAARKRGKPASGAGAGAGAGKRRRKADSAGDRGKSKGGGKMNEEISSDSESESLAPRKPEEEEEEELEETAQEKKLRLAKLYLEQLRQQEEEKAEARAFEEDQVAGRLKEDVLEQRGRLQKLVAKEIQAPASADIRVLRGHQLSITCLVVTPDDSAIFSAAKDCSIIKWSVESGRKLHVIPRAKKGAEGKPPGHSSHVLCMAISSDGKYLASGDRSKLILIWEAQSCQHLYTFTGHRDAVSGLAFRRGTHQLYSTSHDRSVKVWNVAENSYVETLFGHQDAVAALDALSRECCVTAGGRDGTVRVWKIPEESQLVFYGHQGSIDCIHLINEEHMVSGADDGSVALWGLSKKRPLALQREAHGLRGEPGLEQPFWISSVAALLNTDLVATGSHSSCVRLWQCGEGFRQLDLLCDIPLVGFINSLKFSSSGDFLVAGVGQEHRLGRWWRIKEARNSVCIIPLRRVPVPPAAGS
inactive: [1] -0.03 | [2] 0.057 | [3] -0.046 | [4] -0.081 | Nexturastat A 0.095 | vemurafenib -0.026 | [5] -0.074 | [6] 0.009 | givinostat 0.047 | barasertib -0.084 | [7] 0.09 | volasertib 0.148 | [8] -0.049 | epoxomicin -0.107 | [9] -0.017 | [10] 0.136 | [11] -0.113 | rosiglitazone -0.129 | [12] 0.039 | [13] 0.236

RSF1 (UniProt Q96T23)
Sequence of UniProt Q96T23 (Q96T23 whole entry, looked up): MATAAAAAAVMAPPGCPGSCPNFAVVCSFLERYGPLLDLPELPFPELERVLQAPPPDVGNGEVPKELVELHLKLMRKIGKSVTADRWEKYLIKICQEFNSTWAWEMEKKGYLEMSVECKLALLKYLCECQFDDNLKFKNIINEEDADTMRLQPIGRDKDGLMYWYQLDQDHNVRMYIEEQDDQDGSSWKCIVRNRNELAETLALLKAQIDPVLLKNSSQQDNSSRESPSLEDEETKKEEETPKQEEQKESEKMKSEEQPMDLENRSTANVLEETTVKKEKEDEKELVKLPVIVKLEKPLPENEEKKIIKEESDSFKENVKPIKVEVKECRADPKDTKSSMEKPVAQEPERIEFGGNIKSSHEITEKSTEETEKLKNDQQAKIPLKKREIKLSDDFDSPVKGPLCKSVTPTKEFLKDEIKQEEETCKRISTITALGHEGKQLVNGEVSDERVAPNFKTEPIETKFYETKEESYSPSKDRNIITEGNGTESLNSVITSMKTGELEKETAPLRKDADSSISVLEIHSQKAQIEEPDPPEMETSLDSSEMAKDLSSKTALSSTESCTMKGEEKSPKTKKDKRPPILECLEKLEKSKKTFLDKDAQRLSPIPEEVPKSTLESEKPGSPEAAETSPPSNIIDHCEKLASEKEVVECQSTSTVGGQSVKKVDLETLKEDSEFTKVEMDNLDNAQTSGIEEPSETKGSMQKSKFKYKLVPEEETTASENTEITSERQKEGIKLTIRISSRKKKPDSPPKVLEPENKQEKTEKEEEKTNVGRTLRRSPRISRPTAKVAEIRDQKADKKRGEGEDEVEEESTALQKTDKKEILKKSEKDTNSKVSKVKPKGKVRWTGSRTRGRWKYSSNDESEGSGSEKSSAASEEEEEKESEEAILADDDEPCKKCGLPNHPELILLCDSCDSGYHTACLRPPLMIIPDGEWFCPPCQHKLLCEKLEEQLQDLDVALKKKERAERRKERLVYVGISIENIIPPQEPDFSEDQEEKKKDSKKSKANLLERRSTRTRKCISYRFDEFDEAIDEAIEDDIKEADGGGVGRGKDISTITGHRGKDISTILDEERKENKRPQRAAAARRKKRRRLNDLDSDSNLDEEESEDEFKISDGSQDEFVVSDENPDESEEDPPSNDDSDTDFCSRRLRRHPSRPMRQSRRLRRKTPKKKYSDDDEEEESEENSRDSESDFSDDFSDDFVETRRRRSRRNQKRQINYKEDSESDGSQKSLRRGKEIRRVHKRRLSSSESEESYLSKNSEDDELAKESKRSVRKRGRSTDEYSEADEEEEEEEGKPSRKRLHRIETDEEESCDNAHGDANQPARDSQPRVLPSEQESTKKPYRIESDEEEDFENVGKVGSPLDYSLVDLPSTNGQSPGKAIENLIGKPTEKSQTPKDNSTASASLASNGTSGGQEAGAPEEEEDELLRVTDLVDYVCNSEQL
inactive: [1] 0.111 | [2] -0.112 | [3] -0.015 | [4] 0.217 | Nexturastat A -0.091 | vemurafenib 0.119 | [5] 0.052 | [6] 0.029 | givinostat 0.084 | barasertib 0.095 | [7] -0.138 | volasertib -0.358 | [8] 0.012 | epoxomicin 0.165 | [9] -0.097 | [10] -0.098 | [11] 0.141 | rosiglitazone 0.006 | [12] -0.008 | [13] -0.109

SLC18B1 (UniProt Q6NT16)
Sequence of UniProt Q6NT16 (Q6NT16 whole entry, looked up): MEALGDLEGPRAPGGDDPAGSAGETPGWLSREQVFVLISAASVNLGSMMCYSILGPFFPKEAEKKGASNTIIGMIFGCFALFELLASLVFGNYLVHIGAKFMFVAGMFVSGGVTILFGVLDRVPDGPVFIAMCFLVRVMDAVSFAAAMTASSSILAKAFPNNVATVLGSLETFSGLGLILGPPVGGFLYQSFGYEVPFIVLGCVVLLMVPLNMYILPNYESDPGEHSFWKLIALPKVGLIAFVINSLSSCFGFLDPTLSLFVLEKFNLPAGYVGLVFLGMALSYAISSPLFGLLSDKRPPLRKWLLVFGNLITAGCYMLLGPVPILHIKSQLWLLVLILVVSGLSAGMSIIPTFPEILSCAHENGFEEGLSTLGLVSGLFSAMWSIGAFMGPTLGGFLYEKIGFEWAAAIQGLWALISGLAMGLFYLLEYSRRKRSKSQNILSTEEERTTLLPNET
inactive: [1] -0.016 | [2] -0.194 | [3] -0.07 | [4] -0.111 | Nexturastat A 0.034 | vemurafenib 0.069 | [5] 0.005 | [6] -0.044 | givinostat -0.02 | barasertib 0.084 | [7] 0.031 | volasertib -0.114 | [8] -0.034 | epoxomicin 0.022 | [9] 0.068 | [10] -0.005 | [11] -0.134 | rosiglitazone -0.044 | [12] -0.035
active: [13] -0.592

SEC31A (UniProt O94979)
active: volasertib -0.354
inactive: [1] -0.053 | [2] -0.052 | [3] 0.015 | [4] 0.019 | Nexturastat A 0.102 | vemurafenib 0.054 | [5] 0.064 | [6] -0.032 | givinostat 0.098 | barasertib 0.052 | [7] -0.035 | [8] 0.021 | epoxomicin 0.034 | [9] -0.044 | [10] 0.018 | [11] 0.046 | rosiglitazone 0.018 | [12] 0.051 | [13] -0.11

RPS5 (UniProt P46782)
inactive: [1] 0.012 | [2] 0 | [3] 0.001 | [4] -0.038 | Nexturastat A 0.126 | vemurafenib -0.034 | [5] -0.066 | [6] 0.038 | givinostat -0.014 | barasertib -0.1 | [7] 0.103 | volasertib 0.337 | [8] 0.065 | epoxomicin -0.079 | [9] 0.025 | [10] 0.059 | [11] -0.036 | rosiglitazone -0.073 | [12] 0.089 | [13] 0.044

SASH1 (UniProt O94885)
active: volasertib -0.308
inactive: [1] 0.046 | [2] -0.013 | [3] 0.024 | [4] 0.01 | Nexturastat A 0.038 | vemurafenib -0.043 | [5] 0.097 | [6] -0.031 | givinostat -0.063 | barasertib 0.071 | [7] -0.136 | [8] 0.044 | epoxomicin -0.075 | [9] -0.012 | [10] 0.027 | [11] 0.042 | rosiglitazone 0.044 | [12] 0.054 | [13] -0.29

RSRC2 (UniProt Q7L4I2)
inactive: [1] -0.048 | [2] 0.04 | [3] -0.058 | [4] 0 | Nexturastat A 0.015 | vemurafenib 0.007 | [5] 0.003 | [6] -0.063 | givinostat -0.013 | barasertib 0.01 | [7] 0.003 | volasertib -0.032 | [8] -0.022 | epoxomicin 0.031 | [9] 0.006 | [10] -0.043 | [11] 0.007 | rosiglitazone 0.008 | [12] -0.028 | [13] -0.025

SEC16A isoform 5 (UniProt O15027)
inactive: [1] -0.079 | [2] -0.042 | [3] 0.036 | [4] -0.001 | Nexturastat A 0.044 | vemurafenib 0.035 | [5] -0.031 | [6] 0.061 | givinostat 0.09 | barasertib 0.043 | [7] -0.058 | volasertib -0.271 | [8] 0.051 | epoxomicin -0.04 | [9] -0.146 | [10] -0.048 | [11] 0.1 | rosiglitazone 0.06 | [12] 0.078 | [13] -0.047

RBM26 isoform 2 (UniProt Q5T8P6)
Sequence of UniProt Q5T8P6 (Q5T8P6 whole entry, looked up): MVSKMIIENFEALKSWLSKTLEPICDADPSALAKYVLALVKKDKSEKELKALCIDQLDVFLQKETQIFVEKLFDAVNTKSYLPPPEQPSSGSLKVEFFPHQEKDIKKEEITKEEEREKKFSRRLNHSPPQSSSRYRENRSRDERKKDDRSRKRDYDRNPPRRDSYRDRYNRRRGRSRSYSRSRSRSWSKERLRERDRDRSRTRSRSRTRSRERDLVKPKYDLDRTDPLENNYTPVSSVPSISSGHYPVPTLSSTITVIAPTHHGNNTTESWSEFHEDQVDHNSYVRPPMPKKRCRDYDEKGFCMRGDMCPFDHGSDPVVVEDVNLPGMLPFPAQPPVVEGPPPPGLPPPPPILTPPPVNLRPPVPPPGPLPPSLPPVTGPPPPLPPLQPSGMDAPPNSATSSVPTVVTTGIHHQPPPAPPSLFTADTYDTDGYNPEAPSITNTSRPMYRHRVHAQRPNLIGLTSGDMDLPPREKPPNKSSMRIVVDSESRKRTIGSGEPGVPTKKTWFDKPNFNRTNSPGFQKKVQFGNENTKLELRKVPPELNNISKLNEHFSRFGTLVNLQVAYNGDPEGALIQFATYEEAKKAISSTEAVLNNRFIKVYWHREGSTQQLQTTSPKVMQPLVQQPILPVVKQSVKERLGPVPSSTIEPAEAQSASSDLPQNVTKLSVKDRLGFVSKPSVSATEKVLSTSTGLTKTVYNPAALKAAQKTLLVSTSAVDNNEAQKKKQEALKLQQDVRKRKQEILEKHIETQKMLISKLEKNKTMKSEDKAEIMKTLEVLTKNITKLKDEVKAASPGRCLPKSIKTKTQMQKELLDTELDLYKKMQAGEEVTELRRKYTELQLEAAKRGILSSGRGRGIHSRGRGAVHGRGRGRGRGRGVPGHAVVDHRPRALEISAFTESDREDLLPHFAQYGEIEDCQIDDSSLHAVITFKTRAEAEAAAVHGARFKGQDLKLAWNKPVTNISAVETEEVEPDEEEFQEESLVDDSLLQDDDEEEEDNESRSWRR
inactive: [1] 0.122 | [2] -0.088 | [3] 0.033 | [4] 0.116 | Nexturastat A -0.184 | vemurafenib 0.143 | [5] 0.09 | [6] -0.014 | givinostat 0.097 | barasertib 0.079 | [7] -0.207 | volasertib -0.299 | [8] 0.151 | epoxomicin 0.098 | [9] -0.061 | [10] -0.069 | [11] 0.072 | rosiglitazone 0.094 | [12] -0.011 | [13] -0.177

RPS6KA2 isoform 2 (UniProt Q15349)
inactive: [1] -0.087 | [2] -0.229 | [3] 0.159 | [4] 0.011 | Nexturastat A 0.009 | vemurafenib 0.037 | [5] 0.026 | [6] 0.023 | givinostat -0.148 | barasertib 0.064 | [7] -0.136 | volasertib -0.179 | [8] 0.034 | epoxomicin 0.041 | [9] 0.133 | [10] -0.126 | [11] 0.025 | rosiglitazone 0.072 | [12] -0.038 | [13] -0.313

RPP25L (UniProt Q8N5L8)
Sequence of UniProt Q8N5L8 (Q8N5L8 whole entry, looked up): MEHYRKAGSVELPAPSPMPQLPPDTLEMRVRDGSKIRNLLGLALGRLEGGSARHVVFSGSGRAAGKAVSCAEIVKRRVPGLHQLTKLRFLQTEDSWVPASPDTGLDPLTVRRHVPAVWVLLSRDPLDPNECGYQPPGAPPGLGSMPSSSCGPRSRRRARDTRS
inactive: [1] -0.028 | [2] -0.015 | [3] 0.036 | [4] 0.02 | Nexturastat A -0.01 | vemurafenib -0.034 | [5] -0.035 | [6] -0.048 | givinostat -0.073 | barasertib -0.025 | [7] 0.144 | volasertib 0.115 | [8] -0.042 | epoxomicin -0.04 | [9] -0.052 | [10] 0.059 | [11] -0.074 | rosiglitazone -0.093 | [12] 0.061 | [13] 0.058

RAB33B (UniProt Q9H082)
Sequence of UniProt Q9H082 (Q9H082 whole entry, looked up): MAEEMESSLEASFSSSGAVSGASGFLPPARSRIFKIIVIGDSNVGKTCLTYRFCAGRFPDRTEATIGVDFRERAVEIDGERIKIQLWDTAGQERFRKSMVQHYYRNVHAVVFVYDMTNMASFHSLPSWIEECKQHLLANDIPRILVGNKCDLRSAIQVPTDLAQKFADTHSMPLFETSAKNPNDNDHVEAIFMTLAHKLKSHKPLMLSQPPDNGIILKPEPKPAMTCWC
inactive: [1] -0.028 | [2] -0.026 | [3] -0.028 | [4] -0.071 | Nexturastat A -0.004 | vemurafenib -0.083 | [5] -0.038 | [6] -0.065 | givinostat -0.012 | barasertib 0.031 | [7] -0.016 | volasertib -0.014 | [8] -0.04 | epoxomicin -0.009 | [9] -0.005 | [10] 0.09 | [11] -0.031 | rosiglitazone 0.033 | [12] -0.067 | [13] -0.006

Source: the supplement of paper PMC10849652
